The results in this text go back to article PMC4336329 (PLoS ONE, 2015).

SMILES strings stand for the structures. About 14,000 (4.5%) of roughly 310,000 compounds showed an effect of 50% or more. Effects have a minus sign here. This is one part of a sample in which strong results are shown more often than they occur.
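Further: peak tail current of the secondary pulse compared with the same well before compound.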

Chain of human ether-à-go-go-related gene (hERG) potassium channel (Q12809 whole entry, looked up): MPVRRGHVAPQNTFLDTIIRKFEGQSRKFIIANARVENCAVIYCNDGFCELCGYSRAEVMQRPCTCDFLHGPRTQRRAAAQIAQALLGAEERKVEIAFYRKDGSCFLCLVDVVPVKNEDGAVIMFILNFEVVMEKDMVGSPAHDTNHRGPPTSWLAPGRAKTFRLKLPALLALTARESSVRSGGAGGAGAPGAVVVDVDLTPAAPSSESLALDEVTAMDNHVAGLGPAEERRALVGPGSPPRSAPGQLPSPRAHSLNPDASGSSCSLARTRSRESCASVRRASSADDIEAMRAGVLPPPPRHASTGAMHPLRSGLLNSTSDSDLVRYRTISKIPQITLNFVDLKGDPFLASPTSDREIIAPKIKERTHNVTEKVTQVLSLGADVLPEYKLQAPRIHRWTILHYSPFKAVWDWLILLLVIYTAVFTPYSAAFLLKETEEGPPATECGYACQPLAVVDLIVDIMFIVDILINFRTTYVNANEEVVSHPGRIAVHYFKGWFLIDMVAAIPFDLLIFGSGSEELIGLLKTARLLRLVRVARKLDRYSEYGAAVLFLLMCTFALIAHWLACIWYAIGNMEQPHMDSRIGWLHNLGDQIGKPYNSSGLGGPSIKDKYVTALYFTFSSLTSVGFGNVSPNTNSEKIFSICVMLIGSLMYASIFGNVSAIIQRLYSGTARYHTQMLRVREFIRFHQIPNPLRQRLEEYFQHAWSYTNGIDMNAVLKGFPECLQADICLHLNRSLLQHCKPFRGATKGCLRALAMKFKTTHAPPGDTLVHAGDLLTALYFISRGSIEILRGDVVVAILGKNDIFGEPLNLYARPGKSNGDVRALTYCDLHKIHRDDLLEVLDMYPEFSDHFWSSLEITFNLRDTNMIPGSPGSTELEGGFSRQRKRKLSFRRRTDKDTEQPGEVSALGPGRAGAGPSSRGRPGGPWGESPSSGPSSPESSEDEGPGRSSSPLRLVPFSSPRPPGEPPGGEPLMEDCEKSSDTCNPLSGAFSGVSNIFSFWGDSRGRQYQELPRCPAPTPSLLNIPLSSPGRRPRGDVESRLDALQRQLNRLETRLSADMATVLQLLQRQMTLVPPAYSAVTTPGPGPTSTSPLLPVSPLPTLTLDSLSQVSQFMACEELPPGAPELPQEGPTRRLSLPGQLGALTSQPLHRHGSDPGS

This test has as its target human ether-à-go-go-related gene (hERG) potassium channel (human, UniProt Q12809). Briefly: primary screen, population patch clamp on CHO cells stably expressing hERG; higher = less effect of the substance.
In the case of `O=C(O)CNc1nc(Cl)ccc1[N+](=O)[O-]`, the “hERG current change (%, negative = inhibition) at 10uM” value is 6.24%.
With `CCCCN(C)CCNC(=O)c1ccc(Cn2c(=S)[nH]c3ccc(Br)cc3c2=O)cc1` the figure was -41%; with `COc1ccc(CCNC(=O)c2c(C)nc3ccccn23)cc1OC`, -64.3%; with `O=C(c1ccco1)N1CCN(C(=O)c2cc(Cl)nc3ccccc23)CC1`, -35.2%.
For the compound `Cc1ccc(CNC(=O)CC(C)S(=O)(=O)c2ccc3c(c2)NC(=O)CO3)cc1` (centres unmarked), the “hERG current change (%, negative = inhibition) at 10uM” value was found to be -22.1%.
Turning to `O=C(COC(=O)c1ccc(F)cc1F)Nc1cccnc1Cl`, the “hERG current change (%, negative = inhibition) at 10uM” value is given as -56.3%.
The result for `Cc1nnc(NC(=O)c2ccc(-c3ccc([N+](=O)[O-])cc3)o2)s1` reads -11.7%; that for `COc1ccc(CN2CCC(C(=O)c3ccc(Cl)cc3)CC2)cc1`, -78.7%; that for `Clc1ccc(Cn2cccc2C2=NCCO2)cc1`, 4.69%.
For the compound `COc1cccc(NC(=O)NCCN2CCCCC2)c1`, the “hERG current change (%, negative = inhibition) at 10uM” value is recorded as -13.7%.
Regarding `CCCOc1ccc(CCc2n[nH]c(=S)n2Cc2ccccc2)cc1`, the “hERG current change (%, negative = inhibition) at 10uM” value is listed as -7.26%.
As for `CCOc1ccccc1CN1CCN(CCCn2cccn2)CC1CCO` (centres unmarked), the “hERG current change (%, negative = inhibition) at 10uM” value is recorded as -57.4%.
Take `Fc1ccc(-[n+]2nc(Nc3ccccc3)sc2-c2ccc(OCc3ccccc3)cc2)cc1.[Cl-]`: the “hERG current change (%, negative = inhibition) at 10uM” value was -20.5%.
Turning to `Cc1nc(C(=O)Nc2ccc(F)cc2)nn1-c1ccc([N+](=O)[O-])cc1`, the “hERG current change (%, negative = inhibition) at 10uM” value is given as -67.4%.
With `Cn1c(Cc2cccs2)nnc1SCC(=O)Nc1ccccc1F` the figure was 1.93%; with `CC(NC(=S)NCCc1ccccc1)C(c1cccs1)N1CCN(Cc2ccccc2)CC1` (centres unmarked), -41.3%; with `Cc1oc(-c2ccccc2F)nc1CS(=O)CC(=O)NCc1ccccn1` (centres unmarked), -0.614%.
Take `COCCCNC(=O)c1cc2c(-c3ccc(Cl)cc3)nn(C)c2s1`: the “hERG current change (%, negative = inhibition) at 10uM” value is -3.72%.
`COc1ccc(-n2nnnc2SCc2nc3ccccc3s2)cc1`: the “hERG current change (%, negative = inhibition) at 10uM” value is reported as -5.94%.
`O=C(CN1CC[n+]2c(-c3cccs3)csc21)c1ccc(Br)cc1.[Br-]`: the “hERG current change (%, negative = inhibition) at 10uM” value is reported as -45.9%.
Turning to `O=C(NC(=S)Nc1nc(-c2ccc([N+](=O)[O-])cc2)cs1)c1ccco1`, the “hERG current change (%, negative = inhibition) at 10uM” value is recorded as 16.5%.
On to `Cc1cc(NC(=S)NC(=O)c2ccco2)c2ccccc2n1`, for which the “hERG current change (%, negative = inhibition) at 10uM” value is listed as -1.51%.
As for `CC(C)CCNC(=O)C(c1ccncc1)N(C(=O)Cn1nnc(-c2ccc(F)cc2)n1)c1ccccc1F` (centres unmarked), the “hERG current change (%, negative = inhibition) at 10uM” value was -24.2%.
For the compound `COc1ccc(N2C(=O)CC(N3CCCC4CCCCC43)C2=O)cc1` (centres unmarked), the “hERG current change (%, negative = inhibition) at 10uM” value is 1.28%.
For the compound `Cc1cccc(C)c1NC(=O)NNC(=O)c1cc(C(C)(C)C)nn1Cc1ccccc1`, the “hERG current change (%, negative = inhibition) at 10uM” value is given as 0.818%.
With `Cc1ccc(C(=O)Nc2cccnc2N2CCN(C)CC2)cc1` the figure was -5.47%.
On to `Cc1ccsc1C(=O)C1CCCN(Cc2cn(C)nc2-c2ccccc2)C1` (centres unmarked), for which the “hERG current change (%, negative = inhibition) at 10uM” value stood at -32.1%.
Turning to `CC(NC(=O)c1cccc(S(=O)(=O)N2CCCCCC2)c1)c1ccccc1` (centres unmarked), the “hERG current change (%, negative = inhibition) at 10uM” value is -58.2%.
On to `Cc1ccccc1NC(=O)CN1C(=O)NC(C)(CCc2ccccc2)C1=O` (centres unmarked), for which the “hERG current change (%, negative = inhibition) at 10uM” value is recorded as 22.2%.
For `O=C(Nc1ccccc1Cl)c1cc(S(=O)(=O)N2CCCCC2)ccc1N1CCOCC1`, the “hERG current change (%, negative = inhibition) at 10uM” value was -39.7%.
With `Cn1c(=O)n(C)c2cc([N+](=O)[O-])c(N3CCN(S(=O)(=O)c4ccccc4)CC3)cc21` the figure was -8.67%.
Take `Cn1c(SCC(=O)Nc2nccs2)nnc1-c1ccco1`: the “hERG current change (%, negative = inhibition) at 10uM” value is reported as -5.22%.
Regarding `O=S(=O)(Nc1ccc(Cl)nn1)c1ccccc1`, the “hERG current change (%, negative = inhibition) at 10uM” value was 12.7%.
For the compound `COc1ccc(CN2CCCC(C(=O)N3CCCC3)C2)c(OC)c1.O=C(O)C(=O)O` (centres unmarked), the “hERG current change (%, negative = inhibition) at 10uM” value is recorded as -9.41%.
In the case of `COC(=O)/C(C#N)=C\c1c(OC)[nH]c2ccccc12`, the “hERG current change (%, negative = inhibition) at 10uM” value came out at 14%.
`CC(=O)Oc1ccc2c(=O)oc(-c3ccc([N+](=O)[O-])cc3)nc2c1`: the “hERG current change (%, negative = inhibition) at 10uM” value is given as 1.56%.
Consider `C=CCc1cc(Cl)ccc1OCCOCCNC(C)CC.O=C(O)C(=O)O` (centres unmarked), for which the “hERG current change (%, negative = inhibition) at 10uM” value was -69.2%.
`CN(C)C(C)(C)C#CCC(c1ccccc1)c1ccccc1.Cl`: the “hERG current change (%, negative = inhibition) at 10uM” value is given as -55.9%.
As for `O=C(NCCc1ccccc1)C1CCN(C2CCN(Cc3ccc(CO)o3)CC2)CC1`, the “hERG current change (%, negative = inhibition) at 10uM” value is 18.2%.
Regarding `CCOC(=O)c1cccc(NC(=O)CSc2nnc(-c3cccnc3)n2CC)c1`, the “hERG current change (%, negative = inhibition) at 10uM” value is recorded as -37.5%.
Regarding `Cc1cnc(C(=O)OCC(=O)NC2CCCC(C)C2C)cn1` (centres unmarked), the “hERG current change (%, negative = inhibition) at 10uM” value was 6.02%.
With `Cc1c(Cl)c([N+](=O)[O-])nn1CC(=O)N1CCN(C23CC4CC(CC(C4)C2)C3)CC1` the figure was 19.9%; with `CCc1nnc(NC(=O)C2(C)COC(c3ccc(OC)cc3)OC2)s1` (centres unmarked), 10.1%; with `CCN1/C(=C/C=C/c2sc3ccccc3[n+]2CC)Sc2ccccc21.[I-]`, -73.8%.
